High-throughput results: PubChem BioAssay, several laboratories
The list is not random: actives were taken first. Their share in the collection is about 27%.
sEH inh = inhibitors of human soluble epoxide hydrolase | P34913 | recombinant human sEH enzymatic activity assay | inhibition, % at 2 µM | hit rate 0.34% among 91,000; in the data active means inhibition above about 80%
CYP2C9 inhib = blocks human cytochrome P450 2C9; inhibition, % at 5 µM; AID 777; hit rate 20% among 96,000; CYP2C9 Supersomes, luciferin-H conversion, luminescence; P11712;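 active means blocking of liver enzyme CYP2C9 beyond about 50% at 5 µM, limit read from the data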
CYP2C19 act = cytochrome P450 2C19 (human) activation; P33261; recombinant CYP2C19, luciferin-H EGE luminescence; hits give high values; 0 = fully inhibited enzyme, 1 = untreated enzyme; activation factor at 5 µM; 96,000 tested, under 10 active; AID 1025;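 active means activation factor of at least 2 at 5 µM in the primary screen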;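 further: 0 = wells with 2.5 mM tranylcypromine and 1 = vehicle-only wells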
Target sequence (P33261 whole entry, looked up): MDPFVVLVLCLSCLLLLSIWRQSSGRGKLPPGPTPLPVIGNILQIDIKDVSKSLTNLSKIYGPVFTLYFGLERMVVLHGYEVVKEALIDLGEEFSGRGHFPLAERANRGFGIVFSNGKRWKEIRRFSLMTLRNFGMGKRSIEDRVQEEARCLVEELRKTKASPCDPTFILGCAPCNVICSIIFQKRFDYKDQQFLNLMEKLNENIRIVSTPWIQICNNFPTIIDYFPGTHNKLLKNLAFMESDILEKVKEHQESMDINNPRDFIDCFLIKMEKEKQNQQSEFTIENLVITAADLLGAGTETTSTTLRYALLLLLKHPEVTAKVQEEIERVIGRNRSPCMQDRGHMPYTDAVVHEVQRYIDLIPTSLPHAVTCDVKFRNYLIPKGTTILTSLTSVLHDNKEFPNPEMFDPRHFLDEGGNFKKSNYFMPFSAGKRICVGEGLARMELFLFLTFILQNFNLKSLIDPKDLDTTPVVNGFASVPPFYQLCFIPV
CYP2C19 inh = human CYP2C19 inhibition; P33261; CYP2C19 Supersomes, luciferin-H EGE luminescence, 30 min; AID 778; hit rate 21% among 96,000; inhibition, % at 5 µM;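 active means CYP2C19 inhibition above a set limit at 5 µM in the primary screen, cut at about 50% in these data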;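 further: plate controls were negative control wells for no effect and 2.5 mM tranylcypromine positive control for full effect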
CYP2C9 activ = increases human cytochrome P450 2C9 activity. P11712. activation factor at 5 µM. AID 1024. hit rate 1.4% among 96,000. recombinant CYP2C9, luciferin-H conversion, luminescence; hits give high values; factor 1 = untreated enzyme, 0 = blocked;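 active means activation factor of 2 or more for CYP2C9 at a 5 µM dose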;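 further: 0 = sulfaphenazole-blocked wells and 1 = vehicle-only wells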
sEH activator = activators of human soluble epoxide hydrolase | P34913 | activation, % at 2 µM | purified human sEH enzymatic activity, activator screen | hit rate 0.04% among 91,000; in the data active means activation above about 37%
Numbers without * were called inactive; nt = no result shown.

SMILES	sEH inh	CYP2C9 inhib	CYP2C19 act	CYP2C19 inh	CYP2C9 activ	sEH activator
Cc1ccc(NC(=O)c2c(C)noc2C)cc1	5	3	0.9	5	1	-4
O=C(Nc1nccs1)C1CCN(S(=O)(=O)c2cnc[nH]2)CC1	nt	86*	0.7	29	0.1	nt
COCc1cc(=O)n2[nH]c(-c3cccc(Br)c3)cc2n1	6	50	0	95*	0.5	-5
CC(C)NC(=O)CSc1nncn1-c1ccccc1	nt	-7	1.1	-7	1.1	nt
O=C(CCc1nc(-c2ccccc2F)no1)NCCN1CCN(Cc2ccccc2)CC1	-1	36	0.8	24	0.6	5
CCCc1cc(=O)[nH]c(SCC(=O)NC)n1	nt	16	0.9	8	0.8	nt
CC(C)NC1=C(Cl)C(=O)c2ccccc2C1=O	9	35	0.1	90*	0.7	-12
Cc1ccc(N(C(=O)CNC(=O)c2ccco2)C(C(=O)NCC2CCCO2)c2ccccc2)cc1 (stereo not given)	nt	16	0.1	85*	0.8	nt
CCN(CC)S(=O)(=O)c1ccc(NC(=O)COC(=O)c2ccc(Br)o2)cc1	28	67*	0.8	21	0.3	-27
Cc1ccc(C2C(C#N)=C(N)Oc3n[nH]c(C)c32)cc1 (stereo not given)	4	9	0.7	27	0.9	-2
Cn1cc([N+](=O)[O-])c(C(=O)Nc2nc(-c3ccc(Cl)cc3)cs2)n1	0	-5	1.1	-9	1.1	1
Cc1ccc(S(=O)(=O)Cc2c(C)noc2C)cc1	12	11	0	100*	0.9	-11
O=C(CN1C(=O)CCS(=O)(=O)c2ccccc21)NCc1ccccc1	-9	nt	nt	nt	nt	10
O=C(O)c1oc2ccccc2c1CN1CCN(c2ccccc2)CC1	-6	-19	1.1	-10	1.2	7
CCCc1cc(=O)n2[nH]c(Cc3ccccc3)nc2n1	11	27	1	-3	0.7	-7
Cc1nc2ccccc2c(=O)n1NC(=O)c1c(O)c2ccccc2n(C)c1=O	nt	3	0.9	13	1	nt
C/C(=N\OC(=O)c1ccc(Cl)cc1)c1nccs1	-9	7	0.6	36	0.9	8
c1cc2cn[nH]c2cc1NC1CCCCCC1	-3	64*	0	99*	0.4	4
CC1CC(=O)C=C(O)C1C(=O)OC(C)(C)C (stereo not given)	1	42	0.9	11	0.6	3
CC1CCN(S(=O)(=O)c2ccc(NC(=O)Cc3ccccc3)cc2)CC1	25	92*	0.2	78*	0.1	-25
CCCCC(=O)Nc1cccc(-c2nnc(-c3ccccc3)o2)c1	0	75*	0.5	52*	0.3	2
CCCc1c(CC)c(=N)c2ccccc2n1C	6	12	1.1	-8	0.9	-6
COc1cccc(NC=C2C(=O)OC3(CCCCC3)OC2=O)c1	nt	0	0.9	6	1	nt
COc1ccccc1S(=O)(=O)Cc1ccc(C(=O)N2CCN(c3ccccn3)CC2)o1	nt	51*	0.5	53*	0.5	nt
CCN(CC)S(=O)(=O)c1ccc2oc(C(=O)NCc3ccc(C)cc3)c(C)c2c1	5	51*	0.6	42	0.5	-3
SMILES	sEH inh	CYP2C9 inhib	CYP2C19 act	CYP2C19 inh	CYP2C9 activ	sEH activator
Cc1cc(C)n(-c2nc3ccccc3nc2N2CCN(S(=O)(=O)c3ccc4ccccc4c3)CC2)n1	2	50	0.7	33	0.5	-3
O=C(CSc1ccccc1)Nc1ccc(S(=O)(=O)NCC2CCCO2)cc1 (stereo not given)	6	91*	0.5	48	0.1	-8
CCOC(=O)C1=C(C)N=C2SCCC(=O)N2C1c1ccc(C(=O)OC)cc1 (stereo not given)	-5	22	0.3	68*	0.8	3
COCc1c(C(=O)OCC(=O)N2c3ccccc3NC(=O)C2(C)C)oc2ccccc12	-13	31	0.9	12	0.7	12
O=C(Nc1ncc2c(n1)CC(c1ccco1)CC2=O)c1ccccc1 (stereo not given)	-3	15	1	1	0.8	1
CCc1[nH]nc2c1C(c1ccsc1)C(C#N)=C(N)O2 (stereo not given)	14	nt	nt	nt	nt	-12
Cc1occc1C(=O)N1CCN(c2ncccn2)CC1	5	10	0.9	12	0.9	-3
COc1ccc(CC(=O)NCC2(c3ccc(OC)c(OC)c3)CCOCC2)cc1	6	2	0.9	10	1	-9
Brc1cnc(N2CCOCC2)nc1N1CCCCC1	1	32	0.4	58*	0.7	4
COc1ccc2nc(NC(=O)Cc3cccs3)sc2c1	-1	49	0.7	33	0.5	0
COc1ccc(OCC(O)CNc2ccc(Br)cc2)cc1 (stereo not given)	-15	90*	0	97*	0.1	14
Cc1ccc(NC(=O)N(Cc2ccc3c(c2)OCO3)Cc2cc3cc4c(cc3[nH]c2=O)OCCO4)cc1	-2	-3	1	-4	1	2
CCC(=O)Nc1ccc2c(c1)ncn2-c1ccc(OC)cc1	16	nt	nt	nt	nt	-11
O=C(CS(=O)(=O)c1ccccc1)c1ccc2c(c1)OCCO2	-4	-84	0.3	70*	1.8	5
CCOc1ccc(C(C)(O)CN2CCOCC2)cc1 (stereo not given)	1	3	0.9	14	1	-1
COc1ccc(S(=O)(=O)N(CC(=O)N/N=C/c2cccs2)c2ccc(C)cc2)cc1OC	6	47	0	99*	0.5	-4
COC(=O)c1ccc(NC(=O)C2CC2)o1	-4	-3	1.1	-9	1	2
CCC1SC2=NC(C)=C(C(=O)OC)C(c3cccs3)N2C1=O (stereo not given)	-24	44	0.1	90*	0.6	23
CN(C(=S)Nc1ccc(F)cc1)C1(c2ccccc2Cl)CCCCC1=O (stereo not given)	-2	24	0.2	83*	0.8	0
CCOc1ccc2nc(NC(=O)C3CCN(S(=O)(=O)c4cnc[nH]4)CC3)sc2c1	0	84*	0.2	84*	0.2	-2
COCCN(C(=O)Cc1cccs1)C(C(=O)NCc1ccc(OC)cc1)c1ccc(C(C)C)cc1 (stereo not given)	nt	69*	0.5	48	0.3	nt
COc1ccccc1CNC(=O)C/C(C)=N/NC(=O)Cc1ccccc1	7	-8	0.8	19	1.1	-1
N#Cc1ccccc1Sc1ccccc1C(=O)Nc1ccccc1	8	50	0.5	52*	0.5	-9
CN(CCc1ccccn1)Cc1ccc(Cl)cc1	-5	-24	0.5	53*	1.2	4
COc1ccc(Cn2c(=O)n(Cc3ccco3)c(=N)c3c4c(sc32)COC(C)(C)C4)cc1	nt	91*	0.4	61*	0.1	nt
CCOc1cc(-c2c(C#N)c(N)nc3c2CCCC3)ccc1O	nt	36	0.4	61*	0.6	nt
CCOc1ccc(S(=O)(=O)NCCN2CCOCC2)c2ccccc12	8	-24	0.2	76*	1.2	-9
